SARS PLpro yeast – blocks SARS-CoV papain-like protease in a yeast assay. S. cerevisiae expressing SARS-CoV PLpro, growth rescue. Potency, µM (top dose mostly 32.9 µM), for inactives: at the highest dose activity, positive = growth rescue, usual class: activators. hit rate 0.19% among 330,000; calls by dose curve; also: potency is read from the fitted curve at half-maximal effect; 0% is about no effect; nearly all actives have a fitted effect of over 55% in size
LmPK inh – inhibitors of Leishmania mexicana pyruvate kinase; Q27686; Potency, µM (series often up to 57.5 µM), inactives show at the top dose activity change, negative = inhibition, most hits filed as inhibitors; hit rate 0.37% among 290,000; purified LmPK, Kinase-Glo ATP luminescence, 1 h; also: potency is read from the fitted curve at half-maximal effect; % is scaled to controls: 0 for no effect and ±100 for the full control effect
Target sequence (Q27686 whole entry, looked up): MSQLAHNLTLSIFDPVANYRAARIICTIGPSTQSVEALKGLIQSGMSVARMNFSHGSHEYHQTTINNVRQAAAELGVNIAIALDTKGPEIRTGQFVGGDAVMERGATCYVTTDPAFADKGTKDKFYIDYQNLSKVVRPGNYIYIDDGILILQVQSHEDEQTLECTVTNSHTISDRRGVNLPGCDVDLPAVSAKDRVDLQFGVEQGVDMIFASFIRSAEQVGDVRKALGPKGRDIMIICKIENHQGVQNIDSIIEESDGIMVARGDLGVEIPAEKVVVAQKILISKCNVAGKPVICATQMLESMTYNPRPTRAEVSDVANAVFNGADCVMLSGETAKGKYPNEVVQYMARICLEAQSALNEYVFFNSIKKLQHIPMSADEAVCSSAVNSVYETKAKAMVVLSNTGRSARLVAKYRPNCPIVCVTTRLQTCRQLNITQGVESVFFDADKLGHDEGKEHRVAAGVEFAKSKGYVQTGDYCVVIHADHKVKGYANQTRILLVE
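Purified LmPK (0.1 nM) converted ADP (0.1 mM) to ATP with PEP (0.5 mM) in imidazole buffer pH 7.2 with KCl and MgCl2, 1 h at room temperature. ATP was read by Kinase-Glo luminescence; data normalized to uninhibited and no-enzyme controls.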
NS1 function inh – influenza NS1 inhibition; Potency, µM (top dose mostly 46.1 µM), inactives show at the top dose activity, positive = more growth; hit rate 0.4% among 270,000; AID 2326; calls by dose curve; also: potency is read from the fitted curve at half-maximal effect; actives are rising curves; nearly all actives have a fitted effect of over 50% in size
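Compounds were scored for reversing the slow growth caused by influenza A NS1 in S. cerevisiae, measured by optical density at 600 nm. Assay medium contained 2% galactose at pH 6.0; NS1-free yeast of the same strain were the positive control.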
RE007 growth inh – less growth of the S. pombe RE007 Vpr strain; S. pombe RE007 Vpr strain, BacTiter-Glo ATP luminescence, 24 h; Potency, µM (titrated, usually from 92.2 µM), inactives show at the highest dose activity change, negative = less growth, usual class: inhibitors; hit rate 0.21% among 360,000; AID 651644; active = well fitted falling curve with a large enough effect; inconclusive = small, poorly fitted or top-dose-only effect; inactive = no such curve, though single readings can be large or run the other way; also: potency is read from the fitted curve at half-maximal effect; % is scaled to controls: 0 for no effect and ±100 for the full control effect; nearly all actives have a fitted effect of over 50% in size
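Fission yeast RE007 carrying one integrated HIV-1 vpr copy, seeded at OD 0.01 in PMG+AL medium with 23 nL pinned compound. Grown 24 h at 30 degrees; viability read by BacTiter-Glo luminescence after 5 min.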
TbPYK inhibitor – inhibitors of Trypanosoma brucei pyruvate kinase; TbPYK enzyme, Kinase-Glo Plus ATP luminescence, 45 min; Potency, µM (highest dose often 76.8 µM), for inactives: at the top dose activity, negative = inhibition, most hits filed as inhibitors; hit rate 0.12% among 410,000; AID 624173; also: potency is read from the fitted curve at half-maximal effect; % is scaled to controls: 0 for no effect and ±100 for the full control effect; nearly all actives have a fitted effect of over 50% in size
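Assay buffer: 50 mM TEA pH 7.2, 100 mM KCl, 10 mM MgCl2, 0.05% BSA, 0.01% Tween-20. Pyruvate kinase from T. brucei plus substrate met compound, then ADP (130 uM final). Luminescence was read post 45 min RT.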
Sm TGR block – S. mansoni TGR enzyme inhibition. hit rate 3% among 360,000. purified TGR, DTNB reduction, TNB absorbance 405 nm. Q962Y6. Potency, µM (highest dose often 114 µM), inactives show at the highest dose activity change, negative = inhibition, most hits filed as inhibitors. AID 485364; also: potency is read from the fitted curve at half-maximal effect; % is scaled to controls: 0 for no effect and ±100 for the full control effect; nearly all actives have a fitted effect of over 60% in size
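First, TGR (20 nM dispensed) and NADPH were mixed with compound. Second, a 15 min room-temperature incubation followed. Third, further NADPH and then DTNB were added to start the reaction. Finally, TNB absorbance was monitored kinetically.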
NS1 inh valid – validation of influenza NS1 protein function inhibitors | shares compounds with NS1 function inh | 1,400 tested, under 10 active | activity change, negative = inhibition, % at 32.9 µM | influenza NS1 function cell assay, 15-point titration; calls by dose curve; also: 0% is about no effect
PR8 titer – influenza NS1 inhibitors: inhibition of influenza A/PR/8/34 replication. shares compounds with NS1 function inh. MDCK infected influenza A/PR/8/34, virus titer TCID50; hits give low values. virus titer (log TCID50), log10 TCID50 at 5 µM. hit rate 30% among 95. AID 504647; call rule not given here
The depositor's hits bear a star; [ ] = remark or other dose. Most compounds without a hit are left out; they make up all but 3.3% or so of the library. Unless noted, calls follow the shape of the dose curve; as a rule, active = well fitted curve in the direction sought with a large enough effect; inconclusive = small, poorly fitted or top-dose-only effect, or another doubt; inactive = no such curve, though single readings can be large; an effect the other way counts as inactive or inconclusive.

For O=C(CSc1cn(CC(=O)N2CCOCC2)c2ccccc12)N1CCOCC1 the results were SARS PLpro yeast 13%, LmPK inh 7%, NS1 function inh inconclusive, RE007 growth inh -3%, TbPYK inhibitor -1%, Sm TGR block -5% and NS1 inh valid 6.
Screening CCN1CCN(CCNC(=O)c2ccc(CS(=O)(=O)c3c(Cl)cccc3Cl)o2)CC1 returned SARS PLpro yeast -3%, LmPK inh -1%, NS1 function inh inconclusive, RE007 growth inh 0%, TbPYK inhibitor -1%, Sm TGR block 2% and NS1 inh valid -16.
COc1ccc(CN2C(=O)/C(=C/c3ccc(-c4ccc(Cl)c(C(=O)O)c4)o3)SC2=S)cc1 was read as SARS PLpro yeast 0%, LmPK inh 19% and Sm TGR block inconclusive.
`CN1C(=O)CC(N2CCN(C(=O)CN3CCCC3)CC2)C1=O` (configuration not stated) gave SARS PLpro yeast -3%, LmPK inh 5%, NS1 function inh 3%, RE007 growth inh -4%, TbPYK inhibitor -4% and Sm TGR block -4%.
CC1=Nc2nc(N3CCCCC3)c(C#N)c3c4c(nc(c23)N1)N(c1ccc(C(C)C)cc1)C(=O)C4 was read as SARS PLpro yeast -3%, LmPK inh -3%, NS1 function inh 11µM*, RE007 growth inh -4%, TbPYK inhibitor -2%, Sm TGR block -4% and NS1 inh valid 12.
COc1ccc(CCNC(=O)c2ccc(Cn3c(SCc4ccccc4)nc4cccnc43)cc2)cc1 was read as TbPYK inhibitor 3% and Sm TGR block 0%.
COCc1cc(CN2CCCC2)c(O)c2ncccc12 was read as SARS PLpro yeast 0%, LmPK inh 6%, NS1 function inh 0.71µM*, RE007 growth inh -7%, TbPYK inhibitor 3%, Sm TGR block inconclusive and NS1 inh valid inconclusive.
C1=C(CCNC2=NCCCCC2)CCCC1 was read as SARS PLpro yeast 17%, LmPK inh 0%, NS1 function inh 20µM*, RE007 growth inh 10%, TbPYK inhibitor 3%, Sm TGR block 0% and NS1 inh valid -11.
Screening Cc1cccc(NC(=O)CSc2nnc([C@@H](N)Cc3c[nH]c4ccccc34)o2)c1C returned SARS PLpro yeast 2%, LmPK inh 5%, NS1 function inh 11µM*, RE007 growth inh 23%, TbPYK inhibitor 0%, Sm TGR block 0% and NS1 inh valid 15.
Screening Cc1ccc(-n2nc3c(=O)n(C(C)C(=O)NCc4ccc(OC(C)C)cc4)nc(C)c3c2C)cc1 (configuration not stated) returned TbPYK inhibitor 2% and Sm TGR block -14%.
COc1ccccc1C(=O)N(Cc1sccc1C)C1CCS(=O)(=O)C1 (configuration not stated) was read as SARS PLpro yeast -10%, LmPK inh 3%, NS1 function inh 3.2µM*, RE007 growth inh 10%, TbPYK inhibitor 3%, Sm TGR block 6% and NS1 inh valid 3.
COc1ccccc1C1C=C(c2ccc(Cl)cc2)Nc2nc(N3C(=O)CCC3=O)nn21 (configuration not stated) was read as SARS PLpro yeast inconclusive, LmPK inh -2%, NS1 function inh -3%, RE007 growth inh -5%, TbPYK inhibitor 5% and Sm TGR block 0%.
For O=C(Oc1ccccc1)c1cccc(C(=O)Oc2ccccc2)c1 the results were TbPYK inhibitor 0%[157 µM].
Screening c1ccc(CSc2nc3ccccc3[nH]2)cc1 returned SARS PLpro yeast 3%, LmPK inh inconclusive, NS1 function inh -3%, RE007 growth inh -25%, TbPYK inhibitor 2% and Sm TGR block 0%.
For Cc1cc(C)nc(OC(C(=O)O)C(OCC(C)C)(c2ccccc2)c2ccccc2)n1 (configuration not stated) the results were SARS PLpro yeast -4%, LmPK inh 6%, NS1 function inh 6.3µM*, RE007 growth inh 6%, TbPYK inhibitor -1%, Sm TGR block -8% and NS1 inh valid 32.

Source: PubChem (National Center for Advancing Translational Sciences (NCATS))
